Assay results reported in PubChem BioAssay (EPA / NIEHS).
Values joined by “and” are separate entries in the source; they are usually repeats but may differ in a detail not shown here. Equal entries are not always repeated. Inconclusive results are not listed. Active and inactive are the calls of the source. How the source made its calls, unless noted: active means hit-call score of the fitted dose curve at least 0.9, where 1 is the maximum; inconclusive means response in the unintended direction; inactive means score below 0.9.

Experiments:
[1] = biological target: human RAR-related Orphan Receptor gamma (RORg), RORC (gene 6097) (UniProt P51449); test: ATG_RORg_TRANS: Attagene TRANS-FACTORIAL HepG2 Assay for human RAR-related Orphan Receptor gamma (RORg) (AID 2283011)
How it was run: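 First, HepG2 liver cells were transfected with GAL4-UAS-driven reporter constructs and the RORg-Gal4 fusion. Next, they were treated with chemical for 24 h. Finally, reporter mRNA was quantified by RT-PCR and capillary electrophoresis, with upward activity fitted against DMSO.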

[2] = biological target: Retinoic acid receptor RXR-alpha (Homo sapiens) (UniProt P19793); test: ATG_RXRa_TRANS: Attagene TRANS-FACTORIAL HepG2 Assay for human Retinoid X Receptor alpha (RXRa) (AID 2283012)
How it was run: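 HepG2 cells transiently transfected with multiplexed GAL4-UAS reporter units and chimeric NR-GAL4 fusions, dosed 24 h. Reporter mRNA measured by RT-PCR, FAM labelling, HpaI digestion and capillary electrophoresis; gain-of-signal fitted relative to DMSO baseline.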

[3] = biological target: human Thyroid Receptor alpha (THRa1), THRA (gene 7067) (UniProt P10827); test: ATG_THRa1_TRANS: Attagene TRANS-FACTORIAL HepG2 Assay for human Thyroid Receptor alpha (THRa1) (AID 2283014)
How it was run: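 Reporter transcript induction, read by capillary electrophoresis of 6-FAM-labelled RT-PCR products, reflects activity of a transfected THRa1-Gal4 fusion in HepG2 liver cells. Cells were dosed for 24 h; activity was fitted in the positive direction against DMSO.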

[4] = read-out: E-selectin (Homo sapiens) (UniProt P16581); test: BSK_3C_Eselectin: BioMAP Diversity Plus: 3C Assay for Eselectin Biomarker Activity (AID 2283015; active means hit-call score of the fitted dose curve at least 0.9, where 1 is the maximum; inactive means score below 0.9;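 on outcome: cell surface E-selectin protein quantified by ELISA 24 h after dosing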); conditions: primary human endothelial cells (HUVEC); actives raise or lower the signal
How it was run: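 ELISA read-out of E-selectin on endothelial monolayers after 24 h chemical treatment. Human umbilical vein primary cells served as the system, with DMSO defining baseline activity for bidirectional fitting.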

[5] = read-out: Interleukin-1 alpha (IL1a), IL1A (gene 3552); test: BSK_BE3C_IL1a: BioMAP Diversity Plus: BE3C Assay for Interleukin-1 alpha (IL1a) Biomarker Activity (AID 2283016; active means hit-call score of the fitted dose curve at least 0.9, where 1 is the maximum; inactive means score below 0.9); conditions: primary human bronchial epithelial cells; actives raise or lower the signal
How it was run: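 Human primary bronchial epithelial cells (BE3C system) were dosed with compound and IL-1a measured by ELISA 24 h later. Activity was fitted bidirectionally against DMSO baseline; cytotoxicity was tracked in parallel cultures by SRB total-protein staining.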

[6] = read-out: Monocyte Chemoattractant Protein-1 (MCP1), CCL2 (gene 6347); test: BSK_4H_MCP1: BioMAP Diversity Plus: 4H Assay for Monocyte Chemoattractant Protein-1 (MCP1) Biomarker Activity (AID 2283018; active means hit-call score of the fitted dose curve at least 0.9, where 1 is the maximum; inactive means score below 0.9); conditions: primary human endothelial cells (HUVEC); actives raise or lower the signal
How it was run: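 Human umbilical vein endothelial cells (4H system) dosed with chemical; MCP-1 measured by ELISA 24 h after dosing. Bidirectional curve fitting against DMSO negative control as baseline; parallel SRB total-protein staining tracks overt cytotoxicity.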

[7] = read-out: Human Leukocyte Antigen - DR isotype (HLADR), HLA-DRA (gene 3122); test: BSK_3C_HLADR: BioMAP Diversity Plus: 3C Assay for Human Leukocyte Antigen - DR isotype (HLADR) Biomarker Activity (AID 2283019; active means hit-call score of the fitted dose curve at least 0.9, where 1 is the maximum; inactive means score below 0.9;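 on outcome: ELISA of cell-surface HLA-DR on HUVEC 24 h after dosing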); conditions: primary human endothelial cells (HUVEC); actives raise or lower the signal
How it was run: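 ELISA readout of surface HLA-DR on human umbilical vein endothelium, taken 24 h after chemical treatment. Gain- and loss-of-signal were both fitted relative to DMSO.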

[8] = biological target: human Retinoid X Receptor beta (RXRb), RXRB (gene 6257) (UniProt P28702); test: ATG_RXRb_TRANS: Attagene TRANS-FACTORIAL HepG2 Assay for human Retinoid X Receptor beta (RXRb) (AID 2283013)
How it was run: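 HepG2 cells transiently transfected with multiplexed reporter units driven by GAL4-UAS and exogenous chimeric NR-Gal4 proteins; treated 24 h. Reporter mRNA measured by RT-PCR, 6-FAM labelling and capillary electrophoresis; gain-of-signal fitted versus DMSO baseline.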

[9] = read-out: Monocyte Chemoattractant Protein-1 (MCP1), CCL2 (gene 6347); test: BSK_3C_MCP1: BioMAP Diversity Plus: 3C Assay for Monocyte Chemoattractant Protein-1 (MCP1) Biomarker Activity (AID 2283017; active means hit-call score of the fitted dose curve at least 0.9, where 1 is the maximum; inactive means score below 0.9); conditions: primary human endothelial cells (HUVEC); actives raise or lower the signal
How it was run: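 ELISA read-out of MCP-1 from human umbilical vein endothelial cell cultures harvested 24 h post-dosing. Gain or loss of signal was fitted relative to DMSO.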

E-selectin (Homo sapiens), sequence (P16581 whole entry, looked up): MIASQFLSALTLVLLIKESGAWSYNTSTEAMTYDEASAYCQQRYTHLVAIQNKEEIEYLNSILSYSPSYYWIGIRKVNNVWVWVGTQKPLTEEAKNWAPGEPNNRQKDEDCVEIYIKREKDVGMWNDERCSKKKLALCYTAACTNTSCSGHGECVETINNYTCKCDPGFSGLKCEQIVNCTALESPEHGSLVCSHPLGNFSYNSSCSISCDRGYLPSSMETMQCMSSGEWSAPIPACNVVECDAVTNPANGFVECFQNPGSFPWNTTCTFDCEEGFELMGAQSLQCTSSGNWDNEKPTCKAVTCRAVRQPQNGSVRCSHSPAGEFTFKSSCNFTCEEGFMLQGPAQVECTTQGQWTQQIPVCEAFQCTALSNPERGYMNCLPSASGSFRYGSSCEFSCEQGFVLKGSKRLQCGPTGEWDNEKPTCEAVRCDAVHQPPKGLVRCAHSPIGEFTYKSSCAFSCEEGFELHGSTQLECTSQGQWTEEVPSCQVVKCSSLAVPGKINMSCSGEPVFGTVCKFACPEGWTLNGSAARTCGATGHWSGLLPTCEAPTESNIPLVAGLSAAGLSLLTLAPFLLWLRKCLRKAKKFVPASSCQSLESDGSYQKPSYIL
human Retinoid X Receptor beta (RXRb), RXRB (gene 6257), sequence (P28702 whole entry, looked up, the tested form may be a part): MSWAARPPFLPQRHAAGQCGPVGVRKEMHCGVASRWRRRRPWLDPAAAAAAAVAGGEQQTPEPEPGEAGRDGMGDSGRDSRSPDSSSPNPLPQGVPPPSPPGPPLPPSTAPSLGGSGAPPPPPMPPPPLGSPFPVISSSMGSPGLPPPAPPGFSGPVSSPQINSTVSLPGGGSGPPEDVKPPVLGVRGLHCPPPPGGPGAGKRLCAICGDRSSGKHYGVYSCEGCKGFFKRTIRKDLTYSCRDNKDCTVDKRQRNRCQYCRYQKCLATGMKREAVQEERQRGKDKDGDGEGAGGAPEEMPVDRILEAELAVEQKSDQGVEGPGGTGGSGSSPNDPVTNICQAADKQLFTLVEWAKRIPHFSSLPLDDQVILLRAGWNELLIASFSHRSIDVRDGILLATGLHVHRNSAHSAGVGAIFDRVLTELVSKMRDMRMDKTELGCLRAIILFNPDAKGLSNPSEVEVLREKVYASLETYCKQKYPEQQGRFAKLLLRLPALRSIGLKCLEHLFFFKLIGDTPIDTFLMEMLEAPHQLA
Retinoic acid receptor RXR-alpha (Homo sapiens), sequence (P19793 whole entry, looked up, the tested form may be a part): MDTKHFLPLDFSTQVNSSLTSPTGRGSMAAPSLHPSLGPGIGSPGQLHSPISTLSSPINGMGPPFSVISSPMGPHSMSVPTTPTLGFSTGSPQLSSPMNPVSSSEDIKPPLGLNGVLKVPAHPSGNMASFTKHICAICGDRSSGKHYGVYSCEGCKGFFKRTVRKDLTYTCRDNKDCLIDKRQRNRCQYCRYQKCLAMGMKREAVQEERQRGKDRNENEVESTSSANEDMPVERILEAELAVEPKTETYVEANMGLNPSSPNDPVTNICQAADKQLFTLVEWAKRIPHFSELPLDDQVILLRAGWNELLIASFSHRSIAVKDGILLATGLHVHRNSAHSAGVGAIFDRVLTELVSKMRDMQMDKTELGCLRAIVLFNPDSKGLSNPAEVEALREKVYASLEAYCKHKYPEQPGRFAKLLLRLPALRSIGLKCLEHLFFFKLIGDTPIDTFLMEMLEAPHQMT
human Thyroid Receptor alpha (THRa1), THRA (gene 7067), sequence (P10827 whole entry, looked up, the tested form may be a part): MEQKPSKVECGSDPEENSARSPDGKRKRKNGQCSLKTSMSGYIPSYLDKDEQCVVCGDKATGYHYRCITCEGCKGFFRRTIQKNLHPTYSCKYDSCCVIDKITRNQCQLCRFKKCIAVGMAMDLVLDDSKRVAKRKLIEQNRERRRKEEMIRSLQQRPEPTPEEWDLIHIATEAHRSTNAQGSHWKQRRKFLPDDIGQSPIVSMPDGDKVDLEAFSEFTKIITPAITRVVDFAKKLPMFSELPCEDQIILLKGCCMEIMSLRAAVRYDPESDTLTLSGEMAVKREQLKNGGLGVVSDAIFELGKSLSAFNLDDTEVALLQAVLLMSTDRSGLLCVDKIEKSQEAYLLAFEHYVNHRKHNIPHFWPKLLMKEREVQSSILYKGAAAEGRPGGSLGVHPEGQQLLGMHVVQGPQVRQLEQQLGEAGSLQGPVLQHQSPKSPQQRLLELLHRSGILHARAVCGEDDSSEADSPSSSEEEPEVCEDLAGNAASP
human RAR-related Orphan Receptor gamma (RORg), RORC (gene 6097), sequence (P51449 whole entry, looked up, the tested form may be a part): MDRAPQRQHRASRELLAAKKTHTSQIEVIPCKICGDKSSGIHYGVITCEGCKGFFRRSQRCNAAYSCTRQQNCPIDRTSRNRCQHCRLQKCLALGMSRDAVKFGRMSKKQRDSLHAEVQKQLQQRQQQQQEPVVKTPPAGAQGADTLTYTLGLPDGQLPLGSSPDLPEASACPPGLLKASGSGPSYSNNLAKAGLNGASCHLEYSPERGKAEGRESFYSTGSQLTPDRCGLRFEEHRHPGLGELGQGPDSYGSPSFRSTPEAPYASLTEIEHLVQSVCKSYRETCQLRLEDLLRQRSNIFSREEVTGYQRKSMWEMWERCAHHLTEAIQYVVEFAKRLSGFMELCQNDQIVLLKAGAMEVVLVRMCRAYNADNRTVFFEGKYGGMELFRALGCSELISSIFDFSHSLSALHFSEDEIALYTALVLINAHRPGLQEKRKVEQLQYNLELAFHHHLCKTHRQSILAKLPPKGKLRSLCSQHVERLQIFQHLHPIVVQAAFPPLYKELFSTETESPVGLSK

CCOC(=O)C1=NN(c2ccc(Cl)cc2Cl)C(C)(C(=O)OCC)C1 (configuration not stated)
outcome [1]: inactive
outcome [2]: inactive
outcome [3]: inactive
outcome [4]: inactive
outcome [5]: inactive
AC50 [6]: 20 µM (active)
outcome [7]: inactive

COc1ccc(C(=O)/C(Br)=C\C(=O)O)cc1
outcome [1]: inactive
outcome [2]: inactive
outcome [8]: inactive
outcome [3]: inactive
AC50 [4]: 15.2 µM (active) and 20 µM (active)
AC50 [5]: 25.5 µM (active) and 15.9 µM (active)
AC50 [9]: 28.8 µM (active) and 30.2 µM (active)
AC50 [6]: 16.6 µM (active) and 29.4 µM (active)
AC50 [7]: 12.4 µM (active) and 20 µM (active)

CC1=CP(=O)(c2ccccc2)CC1 (configuration not stated)
outcome [1]: inactive
outcome [2]: inactive
outcome [8]: inactive
outcome [3]: inactive

CCCCOCCOCCOC(C)=O
outcome [1]: inactive
outcome [2]: inactive
outcome [3]: inactive

C[Si](C)(C)N[Si](C)(C)C
outcome [1]: inactive
outcome [8]: inactive
outcome [3]: inactive

CCN(CC)c1cccc(C)c1
outcome [1]: inactive
outcome [8]: inactive

C=C(C)C1CC=C(C)CC1 (configuration not stated)
outcome [1]: inactive
outcome [8]: inactive

COc1nccnc1CC(C)C
outcome [1]: inactive
outcome [3]: inactive

CCCCCCCCCCCC(=O)N(C)CC(=O)O
outcome [1]: inactive
outcome [4]: inactive
outcome [5]: inactive
outcome [7]: inactive

CC(C)=CCCC(C)=CC#N
outcome [2]: inactive
outcome [8]: inactive

COC(=O)C=Cc1ccccc1
outcome [1]: inactive
outcome [8]: inactive
outcome [3]: inactive

COc1cc(O)c(C(=O)c2ccccc2)cc1S(=O)(=O)O
outcome [2]: inactive
outcome [8]: inactive

CC=C(C)C=CC=C(C)C
outcome [1]: inactive
outcome [8]: inactive
outcome [3]: inactive
AC50 [4]: 20 µM (active)
outcome [5]: inactive
outcome [9]: inactive
AC50 [7]: 20 µM (active)

CC(C)CCOCc1ccccc1
outcome [1]: inactive
outcome [8]: inactive

CC(C)(C)NC(=O)[C@H]1CC[C@H]2[C@@H]3CC[C@H]4NC(=O)C=C[C@]4(C)[C@H]3CC[C@]12C
outcome [2]: inactive

CC(C)CC(=O)OCc1ccccc1
outcome [1]: inactive
outcome [8]: inactive

CC1(C)CC(O)CC(C)(C)N1[O]
outcome [1]: inactive
outcome [2]: inactive
AC50 [4]: 0.0621 µM (active)
outcome [5]: inactive
outcome [9]: inactive
outcome [7]: inactive

CCOC(=O)c1ccc(C)cc1
outcome [2]: inactive
outcome [8]: inactive

CCCCc1ccc(Cl)cc1
outcome [2]: inactive
outcome [8]: inactive

CCCCC1CCC(=O)O1 (configuration not stated)
outcome [2]: inactive
outcome [8]: inactive

CC1=NN(c2ccc(S(=O)(=O)O)cc2)C(=O)C1N=Nc1ccccc1 (configuration not stated)
outcome [1]: inactive
outcome [8]: inactive
outcome [3]: inactive

O=C1c2ccccc2C(=O)c2cc(S(=O)(=O)O)ccc21
outcome [2]: inactive
outcome [8]: inactive

CCCCCCCCCCCC(=O)OCC
outcome [1]: inactive
outcome [8]: inactive

CCCCOC(=O)C(C)CC (configuration not stated)
outcome [1]: inactive
outcome [8]: inactive

CCCCC/C=C\C/C=C\CCCCCCCC(=O)O
outcome [2]: inactive

[Cl][Eu]([Cl])[Cl]
outcome [1]: inactive
outcome [8]: inactive

CCCCNS(=O)(=O)c1ccccc1
outcome [1]: inactive
outcome [3]: inactive

C=C1C[C@H]2[C@@H]3C=C(C)C4=CC(=O)CC[C@]4(C)[C@H]3CC[C@]2(C)[C@@]1(OC(C)=O)C(C)=O
outcome [2]: inactive
